Measurements published in the antibiotic and cytotoxicity screens of Wong et al. (2023).
The whole screen tested about 39,000 compounds, of which about 3,300 (8.5%) were called active. What follows is part of a selection rich in actives, with near analogues and random picks from the rest.

Test system: HepG2
Test: cytotoxicity call (relative viability < 0.9)
Settings: 10 µM

Structure (SMILES)	cytotoxicity call
COCC(=O)N1C[C@H](C)[C@H](OC)CN(C)C(=O)c2cc(NC(=O)Nc3cccc(F)c3)ccc2OC[C@@H]1C	inactive
C=CC(=O)Nc1cccc(Nc2nc(Nc3ccc(NC4CN(CCF)C4)cc3OC)ncc2C(F)(F)F)c1	active
C[C@@H]1CN([C@H](C)CO)C(=O)c2cccc(NC(=O)Nc3ccc4c(c3)OCO4)c2O[C@H]1CN(C)Cc1ccc(C(F)(F)F)cc1	active
C=CC[C@@H](CC(=O)N[C@H](CO)Cc1ccccc1)C(=O)N[C@H](COC(=O)[C@@H](CC=C)Cc1ccc(F)cc1)Cc1c[nH]c2ccccc12	inactive
CC(C)(C)c1ccc(NC(=O)c2ccc(C(C)(C)C)s2)cc1	inactive
C[C@H](CO)N1C[C@H](C)[C@@H](CN(C)S(=O)(=O)c2ccccc2)Oc2ccc(NC(=O)CCC(F)(F)F)cc2CC1=O	inactive
COc1ccc(CN2C[C@H](C)[C@@H](OC)CN(C)C(=O)c3cc(NC(=O)c4nc5ccccc5s4)ccc3OC[C@@H]2C)cc1	inactive
COc1ccc(CN(C)C[C@H]2OCCCC[C@@H](C)Oc3ccc(NS(=O)(=O)c4ccc(OC)cc4)cc3C(=O)N([C@H](C)CO)C[C@@H]2C)cc1	inactive
CCCSc1nc(N[C@@H]2C[C@H]2c2ccc(F)c(F)c2)c2nnn([C@@H]3C[C@H](OCCO)[C@@H](O)[C@H]3O)c2n1	inactive
C[C@H]1CCCCO[C@H](CN(C)C(=O)Nc2ccc(C(F)(F)F)cc2)[C@@H](C)CN([C@@H](C)CO)C(=O)c2cc(NS(=O)(=O)c3ccccc3)ccc2O1	active
COc1ncccc1N	inactive
Cc1ccc(S(=O)(=O)Nc2ccc3c(c2)CC(=O)N([C@@H](C)CO)C[C@H](C)[C@@H](CN(C)Cc2ccc(C(F)(F)F)cc2)O3)cc1	active
Cc1noc(C)c1S(=O)(=O)Nc1ccc2c(c1)C(=O)N([C@H](C)CO)C[C@@H](C)[C@@H](CN(C)S(=O)(=O)c1cn(C)cn1)OCCCC[C@@H](C)O2	inactive
C[C@H]1CN([C@@H](C)CO)C(=O)c2cccc(NS(=O)(=O)c3ccccc3)c2O[C@H]1CN(C)S(=O)(=O)c1cn(C)cn1	inactive
CCS(=O)(=O)NCC[C@H]1CC[C@H](NC(=O)C2CCOCC2)[C@H](CO)O1	inactive
NC[C@H](c1ccco1)N1CCCCCC1	inactive
CC(C)NC(=O)Nc1cccc2c1O[C@@H](CN(C)Cc1ccc3c(c1)OCO3)[C@@H](C)CN([C@@H](C)CO)C2=O	inactive
O=C(CCc1cn(-c2ccc(C[C@H]3C(=O)O[C@@H](Cc4ccccc4)[C@H]4[C@@H]5C=CCCC=C5CN43)cc2)nn1)NO	inactive
C[C@@H]1CCCCO[C@H](CN(C)C(=O)c2ccccc2)[C@@H](C)CN([C@H](C)CO)C(=O)c2cc(NS(=O)(=O)c3ccc(F)cc3)ccc2O1	inactive
COC(=O)[C@@H](N)c1cccc(OC)c1	inactive
COc1ccc(S(=O)(=O)Nc2ccc3c(c2)C(=O)N([C@@H](C)CO)C[C@@H](C)[C@@H](CN(C)C(=O)Nc2cccc4ccccc24)OCCCC[C@H](C)O3)cc1	inactive

Structure (SMILES)	cytotoxicity call
C[C@H]1CN([C@@H](C)CO)C(=O)c2cc(NC(=O)Nc3ccc4c(c3)OCO4)ccc2O[C@H]1CN(C)Cc1ccc(C(F)(F)F)cc1	inactive
COc1ccc(CNC(=O)C[C@H]2C[C@H]3c4cc(NC(=O)NC5CCCC5)ccc4O[C@H]3[C@H](CO)O2)cc1	inactive
COc1ccc(NC(=O)Nc2ccc3c(c2)C(=O)N([C@H](C)CO)C[C@@H](C)[C@@H](CN(C)Cc2ccc(Oc4ccccc4)cc2)O3)cc1	inactive
COc1cc(C(=O)NCc2ccc(OCCN(C)C)cc2)cc(OC)c1OC.Cl	inactive
CCOC(=O)c1c(CN2CCN(c3ccccc3)CC2)n(-c2ccccc2)c2cc(Br)c(O)cc12	inactive
Cc1ccc2nc(Nc3ccccc3)nc(-c3ccccc3)c2c1	inactive
C=CCN1C(=O)[C@]2(O[C@H](CCO)[C@@H]([Si](C)(C)c3ccc(OC)cc3)[C@@H]2C)c2cc(N(C=O)c3ccccc3)ccc21	active
C[C@@H]1CCCCO[C@@H](CN(C)S(=O)(=O)c2ccc(F)cc2)[C@H](C)CN([C@H](C)CO)C(=O)c2cc(NC(=O)NC3CCCCC3)ccc2O1	active
CO[C@H]1CN(C)C(=O)c2cc(NS(C)(=O)=O)ccc2OC[C@@H](C)N(C(=O)CN(C)C)C[C@@H]1C	inactive
C[C@@H]1CCCCO[C@H](CN(C)Cc2ccc(C(F)(F)F)cc2)[C@@H](C)CN([C@@H](C)CO)C(=O)c2cc(NC(=O)c3ccncc3)ccc2O1	inactive
Cc1ccc(S(=O)(=O)Nc2ccc3c(c2)C(=O)N([C@@H](C)CO)C[C@@H](C)[C@H](CN(C)S(=O)(=O)c2ccc(Cl)cc2)OCCCC[C@@H](C)O3)cc1	inactive
C[C@H]1CN([C@@H](C)CO)S(=O)(=O)c2ccc(Br)cc2O[C@@H]1CN(C)C(=O)Nc1ccc2c(c1)OCO2	inactive
CN(C)CN1C(=O)c2ccccc2C1=O	inactive
C[C@H](CO)N1C[C@H](C)[C@@H](CN(C)S(=O)(=O)c2cn(C)cn2)Oc2ccc(NS(=O)(=O)c3cccs3)cc2CC1=O	inactive
O=C(C[C@H]1CC[C@@H]2[C@H](COC[C@@H](O)CN2S(=O)(=O)c2ccc(Cl)cc2)O1)N[C@H]1CCN(Cc2ccccc2)C1	inactive
Cc1ccc(S(=O)(=O)Nc2ccc3c(c2)C(=O)N([C@@H](C)CO)C[C@@H](C)[C@@H](CN(C)C(=O)Nc2ccc4c(c2)OCO4)OCCCC[C@@H](C)O3)cc1	inactive
N[C@H]1CC[C@@H](NC(=O)[C@H]2CCc3ccccc32)CC1	inactive
COc1cccc(NC(=O)N(C)C[C@@H]2Oc3cc(C#CC4(O)CCCC4)ccc3S(=O)(=O)N([C@H](C)CO)C[C@@H]2C)c1	inactive
C[C@H](CO)N1C[C@H](C)[C@H](CN(C)C(=O)Nc2ccc(C(F)(F)F)cc2)Oc2c(NC(=O)Nc3ccc(F)cc3)cccc2C1=O	inactive
Cc1ccc(S(=O)(=O)Nc2ccc3c(c2)C(=O)N([C@H](C)CO)C[C@@H](C)[C@H](CN(C)C(=O)NC2CCCCC2)OCCCC[C@@H](C)O3)cc1	inactive
CC(=O)N[C@@H](CC(C)C)C(=O)O [listing 2 of 2 here]	inactive

Structure (SMILES)	cytotoxicity call
COc1ccc(NC(=O)N(C)C[C@H]2OCCCC[C@@H](C)Oc3ccc(NC(=O)c4ccncc4)cc3C(=O)N([C@@H](C)CO)C[C@H]2C)cc1	inactive
C[C@@H]1CN([C@H](C)CO)C(=O)c2cc(NS(=O)(=O)c3ccccc3)ccc2O[C@@H]1CN(C)Cc1ccc(Cl)c(Cl)c1	active
O=C(C[C@H]1CC[C@@H](NC(=O)CN2CCOCC2)[C@@H](CO)O1)NC1CCC1	inactive
C[C@@H]1CN([C@H](C)CO)C(=O)c2cc(NC(=O)CCN3CCOCC3)ccc2O[C@H]1CN(C)C(=O)Nc1ccc2c(c1)OCO2	active
C[C@@H]1CN([C@H](C)CO)C(=O)c2cccc(NC(=O)C3CC3)c2O[C@@H]1CN(C)S(=O)(=O)c1ccc(F)cc1	inactive
C[C@@H]1CN([C@@H](C)CO)C(=O)Cc2cc(NS(=O)(=O)c3ccc(F)cc3)ccc2O[C@H]1CN(C)Cc1ccc(-c2ccccc2)cc1	inactive
C[C@H](CO)N1C[C@H](C)[C@H](CN(C)Cc2ccc(-c3ccccc3)cc2)Oc2ccc(NS(=O)(=O)c3ccc(Cl)cc3)cc2CC1=O	inactive
C/C(=C\C(=O)OCCCCCCCCC(=O)O)C[C@@H]1OC[C@H](C[C@@H]2O[C@H]2[C@@H](C)[C@H](C)O)[C@@H](O)[C@H]1O	inactive
C[C@H](CO)N1C[C@H](C)[C@@H](CN(C)C(=O)Nc2ccc(C(F)(F)F)cc2)Oc2ccc(NC(=O)Nc3cccc4ccccc34)cc2CC1=O	inactive
Cc1ccc(S(=O)(=O)Nc2ccc3c(c2)C(=O)N([C@@H](C)CO)C[C@H](C)[C@@H](CN(C)C(=O)Nc2ccc(C(F)(F)F)cc2)OCCCC[C@H](C)O3)cc1	active
CC(=O)N[C@@H](CC(C)C)C(=O)O [listing 1 of 2 here]	inactive
CC(C)NC(=O)Nc1cccc2c1O[C@H](CN(C)S(=O)(=O)c1ccc(Cl)cc1)[C@@H](C)CN([C@@H](C)CO)C2=O	inactive
C[C@@H]1CN([C@H](C)CO)S(=O)(=O)c2ccc(C#CCN(C)C)cc2O[C@H]1CN(C)C(=O)c1ccccc1F	inactive
C[C@@H]1CCCCO[C@H](CN(C)Cc2ccc(C(=O)Nc3ccccc3N)cc2)[C@@H](C)CN([C@H](C)CO)C(=O)c2cc(NS(=O)(=O)c3ccccc3)ccc2O1	inactive
C[C@@H]1CN([C@H](C)CO)C(=O)c2cc(C#Cc3ccccc3)cnc2O[C@H]1CN(C)C(=O)CCN1CCCCC1	inactive
CC(C)Cc1ccc([C@@H](C)C(=O)Nc2ccc(Cl)cc2)cc1	active
CCC(=O)OCC(=O)C1(OC(=O)CC)C(C)CC2C3CCC4=CC(=O)C=CC4(C)C3(F)C(O)CC21C (stereo not drawn)	inactive
[N-]=[N+]=NCc1ccccc1C[C@@]1(C(=O)N2CCCCC2)N=C(c2ccc(OCCCO)cc2)O[C@@H]1c1ccccc1	inactive
C[C@@H]1CCCCO[C@H](CN(C)Cc2ccc(C(=O)O)cc2)[C@@H](C)CN([C@@H](C)CO)C(=O)c2cc(NC(=O)Nc3ccccc3)ccc2O1	inactive
COc1ccc(S(=O)(=O)Nc2cccc3c2O[C@@H](CN(C)Cc2ccncc2)[C@@H](C)CN([C@H](C)CO)C3=O)cc1	inactive
C[C@@H]1CN([C@@H](C)CO)C(=O)Cc2cc(NC(=O)Nc3cccc4ccccc34)ccc2O[C@@H]1CN(C)Cc1ccc(C(F)(F)F)cc1	active
